JMJD2A Tudor: inhibitors of human JMJD2A Tudor domain; AlphaScreen JMJD2A-Tudor / H3K4me3 peptide binding; O75164; Potency, µM (series often up to 114 µM), for inactives: at the top dose activity change, negative = inhibition, most hits filed as inhibitors; hit rate 4.4% among 390,000; also: % is scaled to controls: 0 for no effect and ±100 for the full control effect; nearly all actives have a fitted effect of over 50% in size
Sfp inh: Sfp phosphopantetheinyl transferase inhibition | AID 1490 | Potency, µM, without a hit: largest response in the series, negative = inhibition, most hits filed as inhibitors | hit rate 3.5% among 310,000 | Q9F4F7 | Biochemical Sfp PPTase activity, qHTS;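 also: the enzyme is Sfp with the accession as filed and its product quenches rhodamine fluorescence; 0% = enzyme reaction without inhibitor and -100% = no enzyme wells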
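Sfp 15 nM + cpd, 15 min RT; start w/ rhodamine-CoA 5 uM, BHQ-2-YbbR 12.5 uM (final); 50 mM Hepes pH 7.6, 10 mM MgCl2, 0.01% NP-40, 0.01% BSA; read 525/598 nm at 0 and 30 min.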
BAZ2B block: blocks human BAZ2B; hit rate 4.4% among 360,000; Potency, µM (top dose mostly 114 µM), for the others: at the highest dose activity change, negative = inhibition, usual class: inhibitors; Q9UIF8; AlphaScreen BAZ2B-H3K14Ac peptide displacement; also: % is scaled to controls: 0 for no effect and ±100 for the full control effect; nearly all actives have a fitted effect of over 60% in size
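Multi-concentration screen (max 110 uM) measuring displacement of acetylated histone H3 peptide from BAZ2B by AlphaScreen, using 50 nM protein, 50 nM peptide and 10 ug/mL streptavidin donor plus Ni-chelate acceptor beads.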
HP1b chromo inh: HP1-beta chromodomain-methylated histone interaction inhibition; AlphaScreen HP1-beta / biotin-H3K9me3 peptide binding; Potency, µM (highest dose often 114 µM), inactives show at the highest dose activity change, negative = inhibition, usual class: inhibitors; hit rate 0.56% among 390,000; AID 540317; also: nearly all actives have a fitted effect of over 70% in size
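Compound inhibition of the preformed complex between 50 nM HP1-beta and 50 nM biotinylated H3K9me3 peptide was read by AlphaScreen. Buffer was PBS pH 7.4 with 0.01% Tween-20. Incubations ran 30 min at room temperature, with 10 ug/mL donor/acceptor beads.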
L3MBTL1 inh: blocks human L3MBTL1; Potency, µM (series often up to 57.1 µM), without a hit: at the top dose activity, negative = inhibition, hits mostly inhibitors; AlphaScreen L3MBTL1–H3K9me1 peptide binding; hit rate 0.66% among 230,000; also: % is scaled to controls: 0 for no effect and ±100 for the full control effect; nearly all actives have a fitted effect of over 60% in size
Target sequence (Q9Y468 whole entry, looked up): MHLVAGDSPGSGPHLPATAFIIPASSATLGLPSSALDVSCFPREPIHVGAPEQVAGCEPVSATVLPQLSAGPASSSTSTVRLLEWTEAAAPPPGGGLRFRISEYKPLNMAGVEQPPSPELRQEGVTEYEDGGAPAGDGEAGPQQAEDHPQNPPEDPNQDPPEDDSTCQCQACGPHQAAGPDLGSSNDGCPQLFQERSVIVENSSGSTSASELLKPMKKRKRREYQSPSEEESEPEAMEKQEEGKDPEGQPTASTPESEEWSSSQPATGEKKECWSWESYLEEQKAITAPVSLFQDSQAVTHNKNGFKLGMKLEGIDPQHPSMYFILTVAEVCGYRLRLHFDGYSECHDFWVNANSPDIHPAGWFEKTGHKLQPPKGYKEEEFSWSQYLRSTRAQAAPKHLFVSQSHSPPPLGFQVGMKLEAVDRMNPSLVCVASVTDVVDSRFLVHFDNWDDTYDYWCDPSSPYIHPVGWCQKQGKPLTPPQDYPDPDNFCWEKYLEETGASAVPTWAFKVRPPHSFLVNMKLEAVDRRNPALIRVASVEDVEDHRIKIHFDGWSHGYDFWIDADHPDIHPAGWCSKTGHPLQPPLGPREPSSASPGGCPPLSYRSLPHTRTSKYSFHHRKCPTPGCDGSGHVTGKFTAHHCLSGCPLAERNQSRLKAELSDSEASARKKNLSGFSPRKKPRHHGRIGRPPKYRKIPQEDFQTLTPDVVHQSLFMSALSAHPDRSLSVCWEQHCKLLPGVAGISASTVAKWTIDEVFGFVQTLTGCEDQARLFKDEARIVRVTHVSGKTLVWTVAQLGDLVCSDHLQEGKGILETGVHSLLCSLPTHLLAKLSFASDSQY
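First, the protein-peptide complex forms for 30 min at room temperature (L3MBTL1 50 nM, biotinylated H3K9me1 peptide 75 nM). Next, compounds are pin-transferred and incubated 30 min. Finally, AlphaScreen beads are added and read after 30 min.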
G9a inh: blocks human histone lysine methyltransferase G9a; Q96KQ7; G9a H3K9 monomethylation, AlphaScreen, 2 h; Potency, µM (series often up to 102 µM), for inactives: top-dose activity, negative = inhibition, usual class: inhibitors; hit rate 8.8% among 350,000; also: % is scaled to controls: 0 for no effect and ±100 for the full control effect; nearly all actives have a fitted effect of over 75% in size
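Chemiluminescent proximity detection of H3K9 monomethylation, read after 10 min bead incubation in the dark. Reaction: 20 nM G9a, 500 nM biotin-H3K9 peptide, 20 uM SAM cofactor, 2 h, room temperature, following 15 min enzyme-compound preincubation.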
An asterisk follows results filed as active; ? = inconclusive; nt = no result shown; [ ] = another dose, or the depositor's remark. A selection: hits, their analogues and other compounds. The true share with any hit is near 12%. Calls follow the shape of the dose curve; as a rule, active = well fitted curve in the direction sought with a large enough effect; inconclusive = small, poorly fitted or top-dose-only effect, or another doubt; inactive = no such curve, though single readings can be large; an effect the other way counts as inactive or inconclusive. Potency is read from the fitted curve at half-maximal effect.

SMILES | JMJD2A Tudor | Sfp inh | BAZ2B block | HP1b chromo inh | L3MBTL1 inh | G9a inh
Cc1cccc(OCC(=O)N/N=C/c2cc([N+](=O)[O-])ccc2N2CCOCC2)c1 | -3% | -24% | -6% | 33% | -1% | 8%[59 µM]
C=CCNC(=S)Nc1cc(C)ccn1 | -9% | -19% | -1% | 30% | nt | 1.6µM*
Cc1c(Cl)c(-c2n[nH]c(=S)n2Cc2ccco2)nn1C | 8.9µM* | -9% | -9% | 20% | nt | 7.9µM*
COc1ccccc1-c1nc(=S)c(C(C)=O)c(C)[nH]1 | -22% | ? | -10% | 33% | ? | nt
COc1ccccc1NC(=O)Nc1nc(CC(=O)N2CCN(c3ccccc3)CC2)cs1 | -33% | nt | -10% | 0% | -14% | ?
COc1ccc(NC(=O)c2c(NC(=O)Cc3ccccc3)sc3c2CCCC3)cc1 | -10% | nt | 3% | 33% | nt | 17%[59 µM]
Cc1cc(O)c(C=O)c2c1C(=O)Oc1c(CO)c(O)c3c(c1O2)C(O)OC3=O (stereo unspecified) | 3.2µM* | 14µM* | 20µM* | ? | 2.8µM* | ?
CO[C@H]1C[C@@H]2CC[C@@H](C)[C@@](O)(O2)C(=O)C(=O)N2CCCC[C@H]2C(=O)O[C@H]([C@H](C)C[C@@H]2CC[C@@H](O)[C@H](OC)C2)CC(=O)[C@H](C)/C=C(/C)[C@@H](O)[C@@H](OC)C(=O)[C@H](C)C[C@H](C)C=C/C=C\C=C/1C | -35% | nt | nt | 16% | nt | nt
O=C1C(=O)N(c2ccccn2)C(c2ccc(Br)cc2)/C1=C(/O)c1ccc(Br)cc1 (stereo unspecified) | -40% | 15% | -34% | -7% | -7% | 45µM*
CCOC(=O)C1=C(C)NC(C)=C(C(=O)OCC)C1c1cccs1 | -1% | 1% | 5% | 43% | 6% | 5%[59 µM]
CN(C)c1cccc(NC(=O)c2cccc3ccccc23)c1 | 22µM* | -3% | 28µM* | 50µM* | nt | 32µM*
CCN1C(C)=C(C(=O)OC(C)C)C(c2ccccc2Cl)C(C(=O)O)=C1C(=O)O (stereo unspecified) | nt | 26% | nt | nt | nt | nt
Nc1c(/C=C2\C=Nc3ccccc32)c(=O)nc2sc(CC(=O)N3CCOCC3)nn12 | 19% | 7% | -34% | 53% | nt | -42%
CCOC(=O)CN1C(=O)S/C(=C/c2ccc(C)o2)C1=O | -22% | -24% | -39% | 1% | -6% | 32µM*
N#Cc1c(NC(=O)COC(=O)C2CC3C=CC2C3)oc(-c2ccccc2)c1-c1ccccc1 (stereo unspecified) | -2%[11.4 µM] | 4% | ? | 7% | -9% | 7.1µM*
Cn1c(=O)c2[nH]c(Cc3ccsc3)nc2n(C)c1=O | ? | nt | nt | 26% | nt | nt
O=C(Nc1nnc(CCc2ccccc2)s1)C1CCN(C(=O)c2ccco2)CC1 | -18% | nt | nt | 12% | nt | nt
COc1ccc2c(-c3ccccc3)cc(N3CCOCC3)nc2c1 | 1.3µM* | ? | 25µM* | 25µM* | nt | 2.2µM*
O=C(N/N=C/c1ccc(N2CCOCC2)o1)c1ccccc1[N+](=O)[O-] | ? | 16µM* | -1% | -3% | -6% | ?
COc1ccccc1/C=N/N1CCN(c2ccc(Cl)cc2)CC1 | 40µM* | 3% | 50µM* | 20% | 8%[2.29 µM] | 5%[0.501 µM]
COc1ccc(-n2c3c(cc(-c4nc(-c5ccc(Cl)cc5)cs4)c2=O)C(=O)CC(C)(C)C3)cc1 | -14% | nt | ? | 46% | nt | 4.5µM*
Cc1ccc(-n2nc3c(=O)n(CCCC(=O)NCCc4ccccc4Cl)nc(C)c3c2C)cc1 | -22% | nt | -14% | 34% | nt | -28%[59 µM]
CCC(CCC(C)C1CCC2C3CC=C4CC(OC(C)=O)CC[C@@]4(C)C3CC[C@@]12C)C(C)C (stereo partly specified) | nt | 11% | nt | nt | nt | nt
COc1cc(OC)cc(C(=O)N2CCC(c3ccncc3)CC2)c1 | 4% | nt | 0% | 36% | nt | -6%[59 µM]
CCOC(=O)NC(N(O)c1cccc(Cl)c1)C(Cl)(Cl)Cl (stereo unspecified) | -26% | 11µM* | -29% | -11% | -4% | 40µM*
SMILES | JMJD2A Tudor | Sfp inh | BAZ2B block | HP1b chromo inh | L3MBTL1 inh | G9a inh
CSc1nc(-c2ccc(C)cc2)nc(N)c1C#N | -7% | 17% | 3% | 33% | 5% | 7%
Cc1ccc(S(=O)(=O)N2CCOCC2)cc1NC(=O)CSc1nnc(NC2CC2)s1 | -18% | nt | -4% | 29% | -5% | 9%[2.33 µM]
CCc1ccc(-n2nc(CO)c(C(=O)NC)n2)cc1 | -7% | nt | -1% | 19% | nt | 8%[59 µM]
CSc1nc(N)c2c3c(sc2n1)CN(C)CC3 | -3% | 11% | 1% | 33% | nt | -18%
Cc1ccc(NC(=O)Cn2c(=O)n(CCc3ccccc3)c(=O)c3c4c(sc32)CCCC4)cc1C | -18% | nt | -2% | 4% | nt | 10%[59 µM]
Cc1ccc(CNc2ccc3c(c2)OCO3)c(C)c1 | nt | ? | 45µM* | nt | nt | 13µM*
O=C(CC1S/C(=N/N=C2CCCCCC2)NC1=O)Nc1ccccc1F (stereo unspecified) | 1% | 10% | -2% | 55% | nt | 26%
O=C(O)CSc1nnc(CSc2nc3ccccc3s2)n1-c1ccccc1 | 2% | 24% | -9% | 46% | 6% | 35µM*
Cc1noc(Cn2c(=O)c3ccccc3n(CC(=O)Nc3ccccc3C(F)(F)F)c2=O)n1 | -10% | nt | -7% | 20% | nt | -11%[59 µM]
CCNC(=O)NC(=O)C(C)Sc1nc2ccccc2n1CC(C)C (stereo unspecified) | -8% | 9% | 10% | 24% | 4% | nt
CC(S)C(=O)NCC(=O)O (stereo unspecified) | nt | -19% | nt | nt | nt | 23%[59 µM]
Cc1ccc2c(c1)N(C(=O)C1CCN(S(=O)(=O)c3c(C)noc3/C=C/c3ccccc3F)CC1)CCO2 | -19% | nt | -12% | 14%[57 µM] | nt | -3%[59 µM]
CC(=O)c1sc(NCCOc2ccc(C)cc2)nc1C | -9% | -17% | 2% | 63% | ? | 50µM*
COc1ccccc1N=C(C)C1=C(O)CC(c2ccccc2)CC1=O (stereo unspecified) | ? | 14% | ? | 18% | -2% | 50µM*
COc1ccccc1NC(=O)CSc1sc2c(O)cc(=O)[nH]c2c1C#N | ? | 40µM* | ? | -17% | nt | 8.9µM*
CC(C)CC(=O)Nc1nnc(S(=O)(=O)N(C)Cc2ccco2)s1 | 13% | ? | -19% | 47% | nt | ?
CCOc1ccccc1-c1ccc(C(=O)O)s1 | nt | -7% | nt | nt | nt | ?
Cc1cccc(Cl)c1NNC(=O)Nc1c([N+](=O)[O-])c(C)nn1C | -19% | 12% | -13% | 0% | nt | 16µM*
O=C(/C=C/c1cccnc1)c1ccccc1O | 0% | 45µM* | -26% | 38% | nt | 35µM*
O=C(CCn1cnc(-c2ccccc2)c1-c1ccccc1)N/N=C/c1ccc(O)cc1 | 25µM* | -12% | ? | ? | -1% | ?
CC(Sc1nc2ccccc2[nH]1)C(=O)O (stereo unspecified) | -28% | -5% | 3% | 9% | nt | 1%[12.7 µM]
CCOc1ccc(-n2c(=S)sc3c(=O)[nH]c(SCC(=O)NCc4ccco4)nc32)cc1 | ? | 56µM* | ? | -2% | ? | 40µM*
CCN(CC)CCNC(=O)C(=O)NCC(c1ccc2c(c1)OCO2)N1CCOCC1 (stereo unspecified) | -8% | nt | 3% | 11%[57 µM] | nt | 7%[59 µM]

Assay outcomes as filed in PubChem BioAssay.
